Experimental data reported in PubChem BioAssay (NCATS).
Several values for one entry are separate records, joined by “and”; a condition that tells them apart may be missing. Equal values may be shown once. Records with an inconclusive call do not appear. Activity calls are given as the source filed them. The call rests on the fitted dose curve.

Test: qHTS Assay for Lipid Storage Modulators (AID 1519); on activity change, negative = inhibition: on the % scale 0 is the no-effect control and ±100 the full control effect
Conditions: Drosophila S3 cells, BODIPY lipid droplet/cell ratio, laser cytometry, cells loaded with oleic acid; for activity change, negative = inhibition: at 57.5 µM (top of the series)
Source text: NIH Molecular Libraries Probe Production Centers Network [MLPCN]
NIH Chemical Genomics Center [NCGC]
Assay Submitter (PI): Beller, Mathias; Max-Planck-Institut fur Biophysikalische Chemie
NCGC Assay Overview: Storing lipids as a reservoir for energy or the anabolism of elementary metabolites is a common feature of probably all cells and is conserved from bacteria to humans. The universal cellular lipid storage organelle is the so-called lipid storage droplet (LD). Although ubiquitous, LDs share a simple structure composed of a hydrophobic core that harbors the storage lipids, which is shielded by a droplet-specific phospholipid monolayer to which proteins are attached. The current model of LD biogenesis involves an incorporation of the lipid core into the membrane leaflets of the endoplasmic reticulum (ER) followed by a subsequent budding-like maturation of a LD, which ultimately pinches off. Once released, LD volume can increase by localized lipogenesis or fusion of existing droplets. Storage lipids are re-mobilized enzymatically by lipase activity. Lipase regulation in the adipocyte is heavily studied and involves multiple components including catecholamine signaling, the LD-associated proteins Perilipin and comparative gene identification-58 (CGI-58) and at least two lipases named hormone sensitive lipase (HSL) and adipocyte triglyceride lipase (ATGL). LD regulation outside of the adipocyte is poorly understood and only few components are known. However, there is an urgent need to learn more about ectopic fat depots as mislocalized storage of lipids, for example in the liver or muscle, is an eminent health problem associated with insulin resistance or the metabolic syndrome. We developed a laser-scanning cytometer assay to enable 1,536-well screening and combined the results of the small molecules screen with an RNAi database based on lipid storage.
NCGC Assay Protocol Summary:
We dispensed 4 uL of cells at 1.25 x 10^6 cells/mL into LoBase Aurora COC 1,536-well plates (black walled, clear bottom) with a bottle-valve solenoid-based dispenser (Aurora) to obtain 5,000 cells/well. Triacsin C (Sigma-Aldrich T-4540), an inhibitor of long-chain fatty acyl CoA synthetase that blocks synthesis of triglycerides, was used as a positive control for lipid under-storage. A total of 23 nL of compound solution of different concentrations were transferred to the assay plates using a Kalypsys pin tool equipped with a 1,536-pin array containing 10-nL slotted pins (FP1S10, 0.457-mm diameter, 50.8 mm long; V&P Scientific). One microliter of oleic acid (400 uM) was added, and the plate was lidded with stainless steel rubber gasket lined lids containing pinholes. […] Fluorescence was detected by excitation of the fluorophores with a 488-nm laser on an Acumen Explorer (TTP Lab Tech). The total intensity in channel 1 (500-530 nm) reflected lipid droplet accumulation. […] The ratio of the total intensity in PMT channel 1 over total intensity of channel 3 was also calculated. Percent activity was computed relative to an internal control (100% inhibited lipid droplet deposition due to the presence of 20 uM Triacsin C), which was added to 32 wells/plate.

[1] = measured here: cell count channel max response
[2] = measured here: lipid channel max response

Structure (SMILES)	activity change, negative = inhibition	max response [1]	max response [2]
c1ccc2cc(CC3=NCCN3)ccc2c1	1.13% (inactive)	29%	31.2%
CN1CCC(c2c[nH]c3ccc(O)cc23)CC1	2.83% (inactive) and 0.677% (inactive)	19.5% and 47.8%	24% and 52.3%
O=C1C=CC(=O)C=C1	0.0539% (inactive)	-25.7%	-24.4%
O=C(O)c1cc[c]([Hg][Cl])cc1	1.37% (inactive)	-16.6%	-15.1%
CCCCCCC(C)(C)c1ccc([C@@H]2C[C@H](O)CC[C@H]2CCCO)c(O)c1	-5.44% (inactive)	8.54%	2.73%
CCCN(CCC)CCc1c[nH]c2ccc(C(N)=O)cc12	1.01% (inactive)	-28.4%	-33.9%
CC(N)Cc1c[nH]c2ccc(O)cc12 (configuration not stated)	-0.0169% (inactive)	8.43%	9.94%
O=[N+]([O-])c1cc(O)c(O)c([N+](=O)[O-])c1	9.72% (inactive) and 0.381% (inactive)	15.9% and 33.6%	26.8% and 29.7%
OC1CCCCC1N1CCC(c2ccccc2)CC1 (configuration not stated)	6.18% (inactive)	4.61%	12.5%
O=c1ccc2[nH]cc(C3=CCNCC3)c2[nH]1	9.75% (inactive)	9.34%	20.6%
NNC(=O)c1ccc(O)cc1	0.0246% (inactive)	-17.6%	-15.4%
COC(=O)N1CCN(C(=O)Cc2ccc(Cl)c(Cl)c2)C(CN2CCCC2)C1 (configuration not stated)	0.712% (inactive)	7.98%	7.35%
N[C@@]1(C(=O)O)CC[C@@H](C(=O)O)C1	-2.99% (inactive)	-46.9%	-46.9%
CN1CC[C@@]2(C)c3cc(O)ccc3N(C)C12 (some centres not stated)	0.587% (inactive)	-12.4%	-11.4%
